Compound activity (PubChem BioAssay)
Pf growth 48h – Primary qHTS for delayed death inhibitors of the malarial parasite plastid, 48 hour incubation; P. falciparum luciferase growth in erythrocytes, 48 h; Potency, µM (doses to about 28.7 µM), for inactives: at the highest dose activity change, negative = inhibition, hits mostly inhibitors; hit rate 5.9% among 310,000; AID 504832, 2011; further: potency means the concentration at half of the fitted maximal effect
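Cell-based growth assay: transgenic P. falciparum expressing firefly luciferase, cultured in red cells within RPMI 1640 containing 0.5% w/v Albumax, 24 mM bicarbonate and gentamycin. A drop in luciferase activity indicates inhibition.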
HCV inhibitor – qHTS Assay for Inhibitors of Hepatitis C Virus (HCV); Huh7.5.1 HCVcc-Cre infection, luciferase reporter, 44 h; hit rate 3.4% among 340,000; Potency, µM (titrated, usually from 41.8 µM), for the others: at the top dose activity change, negative = inhibition, usual class: inhibitors; AID 651820, 2012; further: potency means the concentration at half of the fitted maximal effect
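After 44 h co-culture of compound, cells and HCVcc-Cre (~0.5 moi), substrate is added for 15 min at room temperature and luciferase measured over 15 sec. Cells were seeded at 1,000/well and pre-cultured 4 h.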
HCMV inh – qHTS Assay for inhibitors of the human cytomegalovirus (HCMV); HFF cells, HCMV-luciferase reporter, 72 h; stronger effect = lower value; activity change, negative = inhibition, % at 57.5 µM; hit rate 4.5% among 410,000; AID 1259415, 2018; in the data active means activity change below about -60%; inconclusive means no clear call, values can overlap the other calls; inactive means above about -39%
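Compounds were evaluated in HFFs infected with an HCMV luciferase reporter virus (MOI 1 PFU/cell). Luciferase in lysates collected 72 h post infection served as the replication measure.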
Pf growth 96h – Primary qHTS for delayed death inhibitors of the malarial parasite plastid, 96 hour incubation | P. falciparum luciferase reporter growth, 96 h | hit rate 6.9% among 320,000 | Potency, µM (series often up to 28.7 µM), inactives show at the highest dose activity change, negative = inhibition, actives largely listed as inhibitors | AID 504834, 2011; further: potency means the concentration at half of the fitted maximal effect
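Luminescence readout: decreased luciferase signal marks inhibited growth of reporter-expressing P. falciparum in infected red cells (2% hematocrit, 0.05% parasitemia final), exposed to compound two generations (96 h, 37 C, 5% CO2).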
Active calls of the source: *; u = inconclusive; x = not tested or not shown; [ ] = remark or other dose. This is a sample that favours compounds with a hit; in the whole collection about 13% have one here. Unless noted, the call rests on the fitted dose curve; in most records, active means well fitted inhibition curve with a large enough effect; inconclusive means small, poorly fitted or top-dose-only effect, or another doubt; inactive means no such curve, though single readings can be large or run the other way. On the % scale 0 is the no-effect control and ±100 the full control effect.

SMILES | Pf growth 48h | HCV inhibitor | HCMV inh | Pf growth 96h
Cc1ccc(S(=O)(=O)NC(C)C(c2cccs2)N2CCN(C)CC2)cc1 (configuration not stated) | -21.4% | -26.2% | -16.2 | 10.4µM*
CCCCOC(=O)Nc1nc2ccc([N+](=O)[O-])cc2s1 | u | 13.0% | -28.9 | 26.3%
Cn1c(N2CCN(c3ccccn3)CC2)nc2c1c(=O)n(Cc1ccc(Cl)cc1)c(=O)n2C | 11.7µM* | 14.9% | -84.1* | x
O=C(Nc1ccc(S(=O)(=O)N2CCCCC2)cc1)c1ccc(Cl)nc1 | x | u | -75.5* | x
CCOC(=O)c1c(C)[nH]c(C)c1S(=O)(=O)N(C)CC(=O)Nc1cc(Cl)ccc1OC | x | x | -24.6 | x
CCN(CC)c1ccccc1 | 37.8% | 1.2% | -37.1 | 35.2%
CCCCCCCCCCCCOCCCN | -11.1% | x | x | u
COc1ccc(CC(=O)NNC(=O)COc2ccc3ccccc3c2)cc1 | 20.0% | -3.9% | u | 1.65µM*
Cc1ccc(NC(=O)COc2ccc(CCO)cc2-n2nc3ccccc3n2)cc1C | -23.9% | 12.6µM* | u | u
Cc1cc(C)n(-c2cc(N3CCN(S(=O)(=O)c4ccc(Br)cc4)CC3)ccc2[N+](=O)[O-])n1 | u | u | 40.9 | u
COc1ccc(CCNC(=O)CCc2c(C)c3cc4c(C)coc4c(C)c3oc2=O)cc1OC | x | x | -18.3 | x
COc1ccc(NC(=O)CSc2nc3c(c(=O)[nH]2)CN(Cc2ccccc2)CC3)cc1Cl | x | x | -2.9 | x
CC(C)CN(Cc1cc(=O)oc2cc(-c3ccccc3)c(O)cc12)CC(C)C | 0.329µM* | 14.1µM* | -33.2 | u
CCCCCCCCN1C(=O)[C@H](CC(=O)NCc2cccc(C(F)(F)F)c2)C[C@@]2(C(=O)OC)CC(C)(C)CC=C12 | x | x | -22.3 | x
Cn1cc(CN2CCCC(C(=O)c3ccc(-c4ccccc4)cc3)C2)cn1 (configuration not stated) | u | 14.1µM* | -18.4 | u
Cc1cccc(C)c1OCC(=O)N1CCc2ccccc2C1 | u | -20.3% | -18.6 | 7.38µM*
CCCNC(=O)Cn1c(=O)/c(=C\c2ccc(-c3cccc([N+](=O)[O-])c3)o2)s/c1=C\C(=O)C(C)(C)C | 1.65µM* | -28.9% | u | 1.31µM*
S=C(c1ccc2c(c1)OCO2)N1CCCCCC1 | x | -27.4% | 10.8 | 11.7µM*
CCCN(CC(=O)Nc1ccccc1C)C(=O)c1oc2ccc(OCC)cc2c1C | 2.94µM* | u | -35.7 | 7.38µM*
CCc1ccc(N(CC)C(=O)c2ccc3c(=O)n4c(nc3c2)CCCCC4)cc1 | x | x | -20.8 | x
NC(=O)CSc1nc2cc([N+](=O)[O-])ccc2n1-c1cccc(C(F)(F)F)c1 | -22.6% | 4.9% | -22.6 | u
Cc1ccc(OCC(=O)Nc2ccc3nc(SCC(=O)N4CCCC4)sc3c2)cc1C | x | x | -16.3 | x
Nc1ccc(N2CCCCCC2)cc1 | 0.415µM* | x | x | u
O=C(N/N=C/c1cccc([N+](=O)[O-])c1)C1CC1c1ccccc1 (configuration not stated) | 0.0% | -15.3% | -10.4 | 11.7µM*
O=C(C1CCN(S(=O)(=O)c2cccs2)CC1)N1CCCC(C(F)(F)F)C1 (configuration not stated) | -13.2% | 18.0% | -98.4* | 275.6%
SMILES | Pf growth 48h | HCV inhibitor | HCMV inh | Pf growth 96h
COC(=O)c1cnn(-c2ccc(C(=O)Nc3ccc(C(C)=O)cc3)cc2)c1N | 5.22µM* | x | -9.1 | u
S=C(NCc1ccccc1)NC1CCCCC1 | -15.4% | -5.0% | 4.7 | 22.6%
CCN(CC)c1ccc(S(=O)(=O)N2CCOCC2)cc1NC(=O)Cn1nc(C)c([N+](=O)[O-])c1C | u | -21.0% | 0.0 | 11.7µM*
O=C(COc1ccccc1)Nc1nc(-c2cccnc2)cs1 | u | -11.8% | 0.0 | u
O=C(C1CCCCN1S(=O)(=O)c1ccccc1)N1CCCCC1 (configuration not stated) | u | u | -7.2 | u
N#Cc1ccccc1CN1C(=O)c2ccccc2Sc2ccc(C(=O)OCc3ccco3)cc21 | x | x | -10.3 | x
CC(C)C(=O)Nc1ncc(Cc2cccc(Cl)c2)s1 | -14.2% | -8.7% | -68.6* | 3.7%
CCc1nc2ccc(C(=O)N3CCN(c4cccc(C(F)(F)F)c4)CC3)cc2nc1CC | -17.0% | -16.9% | -1.1 | u
COc1ccc(N(C)S(=O)(=O)c2cccc(C(=O)Nc3nc(C)cs3)c2)cc1 | 13.1µM* | u | -19.7 | u
CC1CCCC(NC(=O)COC(=O)c2cc(S(=O)(=O)N3CCCCC3)ccc2N2CCOCC2)C1C (configuration not stated) | x | -3.8% | 49.1 | 5.22µM*
Cc1ccc(-n2ncc(C(=O)NCCCN3CCc4ccccc4C3)c2C2CCN(C(=O)OC(C)(C)C)CC2)cc1C | x | x | 0.0 | x
O=C(C[N+]1(CC#Cc2ccccc2)CCOCC1)c1ccc(Cl)cc1 | u | -3.2% | 9.2 | 39.7%
Cc1cc(C)c(S(=O)(=O)Cc2ccccc2)c(OC(C)C)n1 | u | -7.4% | 19.9 | 10.4µM*
C=CCn1c(=O)c2ccccc2n2c(SCc3nc(N)nc(Nc4ccccc4C)n3)nnc12 | 8.28µM* | -25.5% | 35.1 | u
CCOC(=O)c1cccc(Nc2nc(C(=O)OCC)nc3ccccc23)c1 | x | x | -14.7 | x
Cc1ccccc1NC(=O)c1cc2sccc2n1Cc1ccc(F)cc1 | x | x | -13.9 | x
COc1ccc(S(=O)(=O)NCc2ccc(C(=O)NCc3ccccc3)cc2)cc1 | x | x | -24.2 | x
CC1=C(C(=O)Nc2ccccc2C)C(c2ccco2)n2ncnc2N1 (configuration not stated) | x | x | -5.9 | x
Cn1cccc1/C=C1\SC(=Nc2ccc(O)cc2)NC1=O | u | u | -77.1* | u
COC(=O)Nc1ccc2c(c1)N(C(=O)CCN1CCN3CCCC3C1)c1ccccc1CC2 (configuration not stated) | -27.7% | 7.8% | 23.6 | u
CCc1ccc(N2CC(c3nc4ccccc4n3Cc3ccccc3C)CC2=O)cc1 (configuration not stated) | x | x | -30.0 | x
Cc1cccc(NC(=O)C[n+]2ccccc2)c1 | 52.0% | 20.1% | 5.4 | u
COc1ccccc1-c1noc(-c2ccc(NC3CCCC3)c([N+](=O)[O-])c2)n1 | x | x | 94.1 | x
Cc1cc(C(=O)N/N=C/c2ccc(C)o2)c2ccccc2n1 | 40.6% | -4.9% | -63.0* | -24.9%
COc1ccc(Cn2cc(CN3CC(N4CCSCC4)CS3(=O)=O)nn2)cc1 (configuration not stated) | x | x | -100.5* | x
SMILES | Pf growth 48h | HCV inhibitor | HCMV inh | Pf growth 96h
CC1(C(=O)NS(=O)(=O)Cc2cccc(Cl)c2)CCN1C(=O)c1ccc(C2CCCCC2)cc1 (configuration not stated) | x | x | 49.3 | x
CCN(CC)CCNC(=O)c1ccc2c(c1NCCO)C(=O)c1ccccc1C2=O | 2.62µM* | 0.891µM* | -108.9* | 4.65µM*
O=C(Cc1ccc([N+](=O)[O-])cc1)NCc1ccc2c(c1)OCO2 | 4.4% | -5.1% | 12.1 | u
CCOCCCn1c(SCC(=O)Nc2cc(C(C)(C)C)nn2-c2ccccc2)nc2ccccc2c1=O | 13.1µM* | -0.2% | -5.8 | u
Cc1ccc(S(=O)(=O)NCC(=O)N(c2ccccc2)C(C(=O)NCc2ccccc2)c2ccco2)cc1 (configuration not stated) | -15.3% | 3.4% | -85.5* | 13.1µM*
COc1ccc(/C=C2/SC(=S)N(CCCC(=O)Nc3cccc(O)c3)C2=O)cc1 | 14.7µM* | u | -97.1* | u
